RN4220 kill = kills Staphylococcus aureus RN4220; inhibition, % (concentration not given with the values); S. aureus RN4220 growth, OD600, 16 h; 0.33% of 330,000 active; AID 1259311; in the data active means inhibition above about 85%;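 further: plate controls were untreated cells for no effect and reference antibiotic for full effect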
CCHF vOTU inh-1 = blocks the CCHF virus ovarian tumor domain protease; CCHFV vOTU protease, Pep-AMC fluorescence; inhibition, % at 11.5 µM; 0.55% of 370,000 active; further: 0% = vehicle wells with enzyme and 100% = no enzyme wells
Sa ugtP lethal = growth inhibition of S. aureus ugtP deletion strain. growth inhibition, % (no concentration beside the values). S. aureus RN4220 ugtP deletion, OD600 growth, 16 h. 0.54% of 330,000 active; in the data active means growth inhibition above about 68%;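 further: plate controls were untreated wells for no effect and antibiotic for full effect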
PrPC surface inh = reduces human prion protein on the cell surface; P04156; cell surface PrPC, TR-FRET read-out; 0.43% of 370,000 active; inhibition, % at 13.8 µM; in the data active means inhibition above about 24%; further: 0% = median of the test wells and 100% = reference compound wells
PfHsp40 rescue = restores yeast growth despite PfHsp40 toxicity | 0.68% of 340,000 active | S. cerevisiae expressing PfHsp40, growth rescue, ATP luminescence | growth rescue, % at 12.5 µM; in the data active means growth rescue above about 28%, passing the limit was not always enough; inconclusive means no clear call, values can overlap the other calls;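 further: yeast W303a lacking pdr1 and pdr3 grown in galactose medium; growth measured after three days at 30 °C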
PrP 5UTR inh = inhibition of PrP 5' UTR reporter expression. 0.35% of 340,000 active. inhibition, % (no concentration beside the values). AID 488862. cell-based PrP 5' UTR mRNA reporter, plate reader; in the data active means inhibition above about 52%; further: 0 = median of the neutral control wells
CCHF vOTU inh-2 = confirmation of CCHF virus vOTU protease inhibitors; 17% of 1,900 active; shares compounds with CCHF vOTU inh-1; AID 686976; Recombinant CCHFV vOTU, Pep-AMC fluorescence; inhibition, % at 11.5 µM
Starred values were filed as active, the others as inactive; ? = inconclusive; / = no result given; ! = repeats disagree. Rows were chosen to be rich in hits. Some 2.1% of all compounds tested hit in one or more screens of this group. Unless noted, no stated cut-off is given here; in the data, active means inhibition above about 30%; inactive means the rest.

SMILES | RN4220 kill | CCHF vOTU inh-1 | Sa ugtP lethal | PrPC surface inh | PfHsp40 rescue | PrP 5UTR inh | CCHF vOTU inh-2
CC1CCC(NC(=O)C(NS(=O)(=O)c2cccc3nsnc23)C(C)C)CC1 (stereo not drawn) | 3.8 | 30.6* | 6.0 | -31.8 | -0.8 | -22.0 | -10.7
CN(C(=O)COC(=O)COc1ccc2ccccc2c1)c1c(N)n(Cc2ccccc2)c(=O)[nH]c1=O | -0.5 | 30.4* | 3.0 | -4.6 | -0.8 | 5.6 | -40.8
Cc1ccc(NN=C2CCCNC2=O)cc1 | -0.1 | / | -0.9 | / | / | / | /
COc1cccc(/C=N/Nc2nnc(C)n2N)c1O | / | 88.5* | / | -9.0 | 0.6 | -5.1 | -7.5
CCCSc1ccc(C2N[C@@](C)(C(=O)OC)C3C(=O)N(C)C(=O)C23)cc1OC (stereo partly drawn) | 6.9 | / | 5.4 | / | / | / | /
CC=CC=CC(=O)Nc1cccc(C2=NOC3(C2)CC(C(N)=O)N(C(=O)C2CCC(=O)N2)C3)c1 (stereo not drawn) | 9.5 | / | -8.8 | / | / | / | /
N#C/C(=C/c1ccc([N+](=O)[O-])cc1)C(N)=O | / | 33.8* | / | 6.2 | -1.5 | -6.3 | -24.2
O=S(=O)(N=C1C=CC(=NS(=O)(=O)c2ccccc2)c2ccccc21)c1ccccc1 | / | 71.6* | / | 1.7 | / | / | 68.3*
Cc1ccc(C(C)NC(=O)c2ccco2)cc1 (stereo not drawn) | 6.7 | -3.9 | 9.5 | 1.3 | -1.4 | -4.2 | /
O=C(O)c1ccc(NC2=C/C(=N/S(=O)(=O)c3ccccc3)c3ccccc3C2=O)cc1 | / | 108.5* | / | -34.6 | 0.2 | -11.5 | 113.4*
O=C1c2ccccc2C(=O)c2c1cccc2N1CCCC1 | 11.6 | 74.9* | 15.7 | -57.4 | 0.4 | -3.6 | -5.3
CN(CC(=O)Nc1ccc(Cl)c(C(F)(F)F)c1)C(=O)CC1Sc2ccccc2NC1=O (stereo not drawn) | -16.8 | 32.8* | 12.9 | 13.2 | -1.3 | -14.0 | -16.3
N#Cc1ccc(CSc2ncnc3c2cnn3Cc2ccccc2)cc1 | -7.6 | 1.1 | 42.2 | 1.8 | 1.2 | 2.8 | /
NC(=S)N/N=C/c1ccc(/C=N/NC(N)=S)cc1 | / | 35.8* | / | -10.8 | 0.2 | -18.4 | 3.1
COc1ccc(CN2C(=O)C3Cc4c([nH]c5ccccc45)C(C)(C)N3C2=O)cc1 (stereo not drawn) | 3.4 | / | 3.1 | / | / | / | /
Cc1cc(-c2ccccc2)nc(NN=Cc2ccc(O)cc2O)n1 | 4.3 | / | -10.0 | / | / | / | /
C=Cn1c(C(=O)O)ccc1-c1ccc(CC)cc1 | -3.5 | -10.1 | 54.9 | 2.1 | 7.8 | -38.5 | /
Cc1[nH]n(-c2ccccc2)c(=O)c1C(c1cccc([N+](=O)[O-])c1O)c1c(C)[nH]n(-c2ccccc2)c1=O | 8.4 | 32.6* | -0.8 | -9.9 | -1.5 | -9.1 | -16.8
CC(=O)Nc1ccc(NS(=O)(=O)c2ccc(-c3cnc(C4CC4)o3)cc2)cc1 | 9.6 | 8.4 | 6.1 | -6.3 | 1.1 | -4.9 | /
Cc1onc(-c2ccccc2Cl)c1-c1nc(-c2ccccn2)no1 | / | -5.0 | / | 11.1 | 0.2 | -10.4 | /
O=C(COC(=O)c1ccc([N+](=O)[O-])s1)NC(=O)NCc1ccccc1 | 18.4 | 53.1* | 22.7 | -34.0 | 0.2 | -11.9 | 48.4*
C#CCOCCOCCOCCNc1nc(N2CCN(C(=O)CCCCCCCCCCNC(=O)Cn3cc(CC(C)O)nn3)CC2)nc(N2CCN(C(=O)CCCCCCCCCCNC(=O)Cn3cc(CC(C)O)nn3)CC2)n1 (stereo not drawn) | 11.1 | / | 9.0 | / | / | / | /
Cc1ccc(Cl)cc1NC1=C/C(=N\S(=O)(=O)c2cccs2)c2ccccc2C1=O | 90.3*! | 95.9* | 46.4 | -0.7 | -1.4 | -24.3 | 95.4*
CC(C)C[C@H](NC(=O)c1[nH]cnc1C(=O)N[C@@H](Cc1ccccc1)C(=O)OCc1ccccc1)C(=O)OC(C)(C)C | / | 29.9* | / | 6.9 | -0.7 | -16.4 | 17.9
COc1ccccc1NC(=O)COC(=O)c1c[nH]c(=O)[nH]c1=O | 5.2 | 6.4 | 6.6 | 0.4 | -1.3 | -15.0 | /
SMILES | RN4220 kill | CCHF vOTU inh-1 | Sa ugtP lethal | PrPC surface inh | PfHsp40 rescue | PrP 5UTR inh | CCHF vOTU inh-2
O=C(CSc1nc2ccccc2c(=O)n1CCCO)Nc1ccc2c(c1)OCCO2 | 0.7 | 6.5 | 0.9 | 5.3 | -0.2 | -8.4 | /
N#CCC(=O)NN=Cc1cccc(OC/C=C/c2ccccc2)c1 | 2.8 | / | 1.2 | / | / | / | /
CC1NC(=O)[C@@]2(C)C(c3ccccc3)C3COc4ccc(Cl)cc4C3N2C1=O (stereo partly drawn) | 6.0 | / | 0.8 | / | / | / | /
Cc1ccc(S(=O)(=O)/N=C2/NC(=O)/C(=C/c3ccc(Br)o3)S2)cc1 | 41.4 | 36.2* | 16.6 | 4.5 | 3.2 | -13.4 | 10.7
CCOC(=O)c1cc2sc(C)cc2n1CC(=O)NCc1ccc(F)cc1 | 0.6 | 29.9* | 0.9 | 0.4 | -0.7 | -7.9 | -17.1
CN1CCC(=O)N(C(CO)c2ccccc2)CC1 (stereo not drawn) | 4.4 | / | -3.6 | / | / | / | /
Oc1ccc(Br)cc1C=NNC(=S)NCCc1ccccc1 | -4.5 | / | 8.2 | / | / | / | /
CC(C)CC(CC#N)N1CCN(CCc2ccccc2)CCC1=O (stereo not drawn) | 3.7 | / | 1.5 | / | / | / | /
Cc1ccc(Cc2c(-c3cccc(Br)c3)nc3ccc(Cl)cn23)cc1 | / | 39.6* | / | -4.9 | / | / | -5.4
COc1cc(C(c2c(C)[nH]n(-c3ccccc3)c2=O)c2c(C)[nH]n(-c3ccccc3)c2=O)cc(OC)c1OC | -2.3 | 80.3* | -8.8 | 2.5 | 1.7 | 2.8 | -4.0
Cc1c(C#N)c(O)[nH]c(=O)c1N=Nc1ccc(Cl)c(C(=O)O)c1 | 4.6 | 31.3* | 17.8 | -50.3 | 1.3 | -12.5 | -2.7
Cc1cccc(OCC(=O)NN=Cc2sc(=O)n(Cc3cccc(C(=O)O)c3)c2Cl)c1 | 1.0 | / | -6.3 | / | / | / | /
Cc1cc(C)c(S(=O)(=O)/N=C2\C=C(Nc3ccc(C(=O)O)cc3)C(=O)c3ccccc32)c(C)c1 | / | 124.7* | / | -38.3 | ? | -41.7 | 111.1*
Cc1nc2c(OCc3ccc(C(F)(F)F)cc3)cccn2c1N(C)C(=O)CCC1CCCC1 | / | 33.0* | / | 7.8 | / | / | 3.6
C=CCNC(=S)N=c1scc(C)n1C | 1.5 | / | 15.8 | / | / | / | /
O=C(Nc1ccccc1N1CCOCC1)c1ccc([N+](=O)[O-])o1 | 51.3 | -2.8 | 61.9 | -7.5 | -1.4 | -27.3 | /
COc1cc(-c2coc3c(C(=O)NCc4ccccc4)cccc23)ccc1O | / | 40.7* | / | 2.5 | / | / | -4.6
COC(=O)c1nn(-c2ccccc2)c2nnc(Cc3ccc(C)cc3)c(=O)n12 | 1.1 | 32.3* | 14.1 | 7.6 | 0.3 | -2.4 | -16.4
COc1ccc(OC)c(Nc2cc3ccccc3c(=O)[nH]2)c1 | 5.9 | 98.8* | 2.0 | -2.8 | -1.4 | 11.1 | 90.4*
CCCCCCN1C[C@H](n2cc(C3CC3)nn2)[C@@H](O)C[C@@H]1c1ccc(C)cc1 | / | 38.4* | / | -1.9 | / | / | 16.3
COc1ccc(C(=O)ON=Cc2ccc(S(=O)(=O)c3ccc(Cl)cc3)nc2)cc1 | 0.2 | / | -1.2 | / | / | / | /
Cc1[nH][nH]c(=O)c1C(c1c(C)[nH][nH]c1=O)c1cn(Cc2ccccc2Cl)c2ccccc12 | 15.0 | 66.2* | -22.4 | 5.2 | 0.5 | -47.4 | -6.8
COc1ccc(C2CC(=O)C=C(c3ccc(F)cc3OCc3ccccc3)C2)cc1OC (stereo not drawn) | -1.7 | / | 12.6 | / | / | / | /
O=C1C2C3C=CC(c4ccccc4)(C2C(=O)N1c1cccc(Cl)c1)C1C(=O)N(c2cccc(Cl)c2)C(=O)C31 (stereo not drawn) | 10.0 | 38.1* | -15.8 | -9.8 | -0.1 | -16.8 | -12.6
Cc1ccc(-c2nc3ccc(Cl)cn3c2Cc2ccccc2C(F)(F)F)cc1 | / | 31.7* | / | -2.6 | / | / | -10.3
COc1ccc(/C=C/c2c(-c3ccc(OC)cc3)oc3ccc(-c4ccc(OC)cc4)cc23)cc1 | / | -8.2 | / | 0.7 | -1.2 | 4.7 | /

From PubChem BioAssay
